Assay results as given in PubChem BioAssay (NCATS).
Results filed as inconclusive are left out. The source made the active and inactive calls. The call rests on the fitted dose curve; in most records, active means well fitted curve in the direction sought with a large enough effect; inconclusive means small, poorly fitted or top-dose-only effect, or another doubt; inactive means no such curve, though single readings can be large; an effect the other way counts as inactive or inconclusive.

Tests used:
[1] = test system: Es-2; assay: Primary qHTS to identify gynecologic anti-cancer compounds using libraries of approved drugs and bioactive compounds (AID 1345084); details: Gynecologic cancer cell panel viability, ATPlite luminescence, 48 h; series mostly up to 57.5 µM; further: nearly all actives have a fitted effect of over 55% in size
Procedure, shortened: (§1)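 Measured: luminescence after ATPlite addition (15 min, RT). Exposure: 48 h, 37 C, 5% CO2.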

[2] = test system: HeLa; assay: as above; details: Gynecologic cancer cell panel viability, ATPlite luminescence, 48 h; series mostly up to 57.5 µM
Procedure, shortened: as §1

[3] = test system: Hek293T; assay: as above; details: Gynecologic cancer cell panel viability, ATPlite luminescence, 48 h, control line for the selectivity index; series mostly up to 57.5 µM
Procedure, shortened: as §1

[4] = test system: JEG-3; assay: as above; details: Gynecologic cancer cell panel viability, ATPlite luminescence, 48 h; series mostly up to 57.5 µM
Procedure, shortened: as §1

[5] = test system: OV90; assay: as above; details: Gynecologic cancer cell panel viability, ATPlite luminescence, 48 h; series mostly up to 57.5 µM
Procedure, shortened: as §1

[6] = test system: PA-1; assay: as above; details: Gynecologic cancer cell panel viability, ATPlite luminescence, 48 h; series mostly up to 57.5 µM
Procedure, shortened: as §1

[7] = test system: SKOV3; assay: as above; details: Gynecologic cancer cell panel viability, ATPlite luminescence, 48 h; series mostly up to 57.5 µM
Procedure, shortened: as §1

[8] = test system: Tov-21-G; assay: as above; details: Gynecologic cancer cell panel viability, ATPlite luminescence, 48 h; series mostly up to 57.5 µM
Procedure, shortened: as §1

[9] = test system: Tov112D; assay: as above; details: Gynecologic cancer cell panel viability, ATPlite luminescence, 48 h; series mostly up to 57.5 µM
Procedure, shortened: as §1

[10] = Drug repurposing screens with cells derived from glioblastoma tumor samples (AID 1345199); details: GBM patient neurospheres viability, ATP luminescence, 48 h; further: nearly all actives have a fitted effect of over 40% in size; further: potency means the concentration at half of the fitted maximal effect
Procedure, shortened: (§2)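 Four patient lines of CD133+ GBM neurospheres were screened at several concentrations; hits were retested in those lines plus three slower-growing GBM lines, using 48-hour treatment and ATP-based viability.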

[11] = test system: astro; assay: as above; details: viability, ATP luminescence, 48 h; series mostly up to 45.9 µM
Procedure, shortened: as §2

[12] = at 45.9 µM (top of the series), tumour line B
[13] = at 45.9 µM (top of the series), tumour line D
[14] = at 46 µM (top of the series), tumour line A
[15] = at 46.1 µM (top of the series), tumour line C
On the % scale 0 is the no-effect control and ±100 the full control effect.

NCCCNCCSP(=O)(O)O
inactive: activity change, negative = cytotoxicity [1] 6.18% [at 11.6 µM] | activity change, negative = cytotoxicity [2] 7.86% [at 11.6 µM] | activity change, negative = cytotoxicity [3] -0.973% [at 11.6 µM] | activity change, negative = cytotoxicity [4] -0.217% [at 11.6 µM] | activity change, negative = cytotoxicity [5] -0.281% [at 11.6 µM] | activity change, negative = cytotoxicity [6] 1.25% [at 11.6 µM] | activity change, negative = cytotoxicity [7] 19.8% [at 11.6 µM] | activity change, negative = cytotoxicity [8] -2.2% [at 11.6 µM] | activity change, negative = cytotoxicity [9] 1.24% [at 11.6 µM] | activity, negative = cell killing [10, 12] -11.7% | activity, negative = cell killing [10, 13] -3.44% | activity, negative = cell killing [10, 14] -3.51% | activity, negative = cell killing [10, 15] 0.364% | Potency [11]

COCCOC(=O)C1=C(C)NC(C)=C(C(=O)OC(C)C)C1c1cccc([N+](=O)[O-])c1 (stereo unspecified)
inactive: Potency [1] | Potency [2] | Potency [3] | Potency [4] | Potency [5] | Potency [6] | Potency [7] | Potency [8] | Potency [9] | activity, negative = cell killing [10, 12] -4.05% | activity, negative = cell killing [10, 15] -1.16%
active: Potency ([10]; tumour line A) 14.1 µM

FC(F)(F)c1ccccc1-n1ccnc1
inactive: Potency [1] | Potency [2] | Potency [3] | Potency [4] | Potency [5] | Potency [6] | Potency [7] | Potency [8] | Potency [9] | activity, negative = cell killing [10, 12] -13.1% | activity, negative = cell killing [10, 13] -9.1% | activity, negative = cell killing [10, 14] -27.4% | activity, negative = cell killing [10, 15] -16.7% | Potency [11]

Cc1scc2c1N(C(=O)CN1CCN(C)CC1)c1ccccc1NC2=O
inactive: Potency [1] | Potency [2] | Potency [3] | Potency [4] | Potency [5] | Potency [6] | Potency [7] | Potency [8] | Potency [9] | activity, negative = cell killing [10, 12] -11.6% | activity, negative = cell killing [10, 13] 2.13% | activity, negative = cell killing [10, 14] -22.7% | activity, negative = cell killing [10, 15] -12.1% | Potency [11]

CC(C(=O)O)c1ccc(CC2CCCC2=O)cc1 (stereo unspecified)
inactive: Potency [1] | Potency [2] | Potency [3] | Potency [4] | Potency [5] | Potency [6] | Potency [7] | Potency [8] | Potency [9] | activity, negative = cell killing [10, 12] -3.22% | activity, negative = cell killing [10, 13] 4.21% | activity, negative = cell killing [10, 14] -18.9% | activity, negative = cell killing [10, 15] -19.4% | Potency [11]

NC(=O)c1ncn([C@@H]2O[C@H](CO)[C@@H](O)[C@H]2O)c1O
inactive: Potency [1] | Potency [2] | Potency [3] | Potency [4] | Potency [5] | Potency [6] | Potency [7] | Potency [8] | Potency [9] | activity, negative = cell killing [10, 12] -12.1% | activity, negative = cell killing [10, 13] 11.4% | activity, negative = cell killing [10, 14] -0.128% | activity, negative = cell killing [10, 15] -22.4% | Potency [11]

CCCOc1ccccc1-c1nc2n[nH]nc2c(=O)[nH]1
inactive: Potency [1] | Potency [2] | Potency [3] | Potency [4] | Potency [5] | Potency [6] | Potency [7] | Potency [8] | Potency [9] | activity, negative = cell killing [10, 12] -4.45% | activity, negative = cell killing [10, 13] -8.24% | activity, negative = cell killing [10, 14] -28% | activity, negative = cell killing [10, 15] -19% | Potency [11]
